In PubChem BioAssay (Tox21):
Results filed as inconclusive are left out. The source made the active and inactive calls. Unless noted, calls come from the whole dose curve; as a rule, active = well fitted curve in the direction sought with a large enough effect in the repeat runs; inconclusive = weak or mixed curves; inactive = no such curve, though single readings can be large; an effect the other way counts as inactive or inconclusive.

Legend:
[1] = qHTS assay to identify small molecule agonists of the androgen receptor (AR) signaling pathway in the presence of an antagonist - cell viability counter screen (AID 1259379); note: nearly all actives have a fitted effect of over 25% in size; note: potency is the fitted concentration of half-maximal effect
Method in brief: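 Counter screen for cell viability run in parallel with the AR agonist-mode luciferase assay. MDA-kb2 cells were co-treated with nilutamide (3.0uM final) and compounds, then incubated 16 hr at 37C, and CellTiter-Fluor fluorescence was measured.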

[2] = qHTS assay to identify small molecule agonists of the estrogen receptor beta (ER-beta) signaling pathway - cell viability counter screen (AID 1259380); note: nearly all actives have a fitted effect of over 30% in size; note: potency is the fitted concentration of half-maximal effect
Method in brief: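 In this qHTS counter screen, HEK293T cells carrying an ER-beta/UAS beta-lactamase reporter, grown in 2% charcoal-stripped FBS, received compound for 16 hr; ATP-based CellTiter-Glo luminescence was then read after 30 min at room temperature.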

[3] = qHTS assay to identify small molecule antagonists of the estrogen receptor beta (ER-beta) signaling pathway - cell viability counter screen (AID 1259382); note: nearly all actives have a fitted effect of over 55% in size; note: potency is the fitted concentration of half-maximal effect
Method in brief: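 HEK293T ER-beta-UAS-bla, 2% charcoal-stripped FBS; compounds + 1nM E2 16 hr 37C; CellTiter-Glo luminescence, 30 min RT.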

[4] = target: Estrogen receptor (Homo sapiens) (UniProt P03372); experiment: qHTS assay to identify small molecule agonists of the estrogen receptor alpha (ER-alpha) signaling pathway in the presence of an antagonist (AID 1259383; calls by dose curve; note: nearly all actives have a fitted effect of over 15% in size; note: potency is the fitted concentration of half-maximal effect; for activation: top concentration of the series differs between compounds)
Chain of Estrogen receptor (Homo sapiens) (P03372 whole entry, looked up): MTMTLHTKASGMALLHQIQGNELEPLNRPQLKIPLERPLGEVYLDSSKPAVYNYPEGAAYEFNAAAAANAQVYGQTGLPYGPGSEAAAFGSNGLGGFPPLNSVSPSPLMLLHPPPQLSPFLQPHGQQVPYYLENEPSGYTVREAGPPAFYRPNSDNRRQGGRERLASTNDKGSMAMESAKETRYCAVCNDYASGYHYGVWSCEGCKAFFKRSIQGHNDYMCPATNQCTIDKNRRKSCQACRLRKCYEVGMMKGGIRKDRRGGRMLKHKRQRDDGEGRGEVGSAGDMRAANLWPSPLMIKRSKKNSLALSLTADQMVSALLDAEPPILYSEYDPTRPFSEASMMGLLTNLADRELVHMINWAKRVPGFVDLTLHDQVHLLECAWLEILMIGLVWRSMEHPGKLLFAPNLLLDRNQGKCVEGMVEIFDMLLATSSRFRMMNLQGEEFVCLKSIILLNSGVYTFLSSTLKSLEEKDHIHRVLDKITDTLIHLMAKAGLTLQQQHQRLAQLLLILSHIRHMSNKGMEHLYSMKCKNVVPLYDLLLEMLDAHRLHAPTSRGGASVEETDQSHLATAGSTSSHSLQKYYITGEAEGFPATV
Method in brief: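 ER-alpha agonism measured under antagonist challenge: 10.0nM ICI-182,780 (final) plus compound, 15 concentrations, 22hr, VM7Luc4E2 ERE-luciferase cells. Read by luminescence.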

[5] = qHTS assay to identify small molecule agonists or antagonists of the thyroid stimulating hormone receptor (TSHR) signaling pathway - wild type cell line counter screen (AID 1259384; calls by dose curve)
Method in brief: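 Wild-type Hek293 cells, 800/well, 18 h at 37C, then compound with Ro20-1724 for 30 min RT. cAMP by HTRF (cAMP-d2/anti-cAMP cryptate), 1 h RT, fluorescence read. 15 concentrations, triplicates.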

[6] = target: Thyrotropin receptor (Homo sapiens) (UniProt P16473); experiment: qHTS assay to identify small molecule antagonists of the thyroid stimulating hormone receptor (TSHR) signaling pathway (AID 1259385; calls by dose curve; note: nearly all actives have a fitted effect of over 20% in size)
Chain of Thyrotropin receptor (Homo sapiens) (P16473 whole entry, looked up): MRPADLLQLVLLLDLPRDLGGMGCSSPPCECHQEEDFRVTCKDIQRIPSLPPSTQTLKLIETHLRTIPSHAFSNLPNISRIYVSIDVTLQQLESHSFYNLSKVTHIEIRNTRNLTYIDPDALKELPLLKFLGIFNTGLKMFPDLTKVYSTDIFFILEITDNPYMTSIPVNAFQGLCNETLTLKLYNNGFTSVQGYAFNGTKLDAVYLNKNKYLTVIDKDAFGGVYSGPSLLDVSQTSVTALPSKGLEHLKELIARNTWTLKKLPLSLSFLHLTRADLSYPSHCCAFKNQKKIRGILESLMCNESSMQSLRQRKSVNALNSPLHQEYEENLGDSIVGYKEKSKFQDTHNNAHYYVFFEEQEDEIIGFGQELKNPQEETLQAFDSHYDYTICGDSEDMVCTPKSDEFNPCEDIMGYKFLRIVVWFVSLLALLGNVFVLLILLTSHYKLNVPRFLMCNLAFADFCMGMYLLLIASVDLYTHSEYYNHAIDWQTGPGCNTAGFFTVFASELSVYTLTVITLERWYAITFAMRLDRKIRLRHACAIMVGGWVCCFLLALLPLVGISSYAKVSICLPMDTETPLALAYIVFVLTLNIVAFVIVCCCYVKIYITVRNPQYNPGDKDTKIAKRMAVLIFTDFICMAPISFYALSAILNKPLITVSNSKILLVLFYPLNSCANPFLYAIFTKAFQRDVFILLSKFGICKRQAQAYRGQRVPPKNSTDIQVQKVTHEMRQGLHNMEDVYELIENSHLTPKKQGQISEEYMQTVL
Method in brief: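 TSHR-HEK293 cells (800/well) plated 18 h, then compounds with Ro20-1724 and TSH at 1.5 ng/mL final, 30 min at room temperature. cAMP quantified by HTRF (cAMP-d2/anti-cAMP-cryptate, 1 h); 15 concentrations in triplicate.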

[7] = target: Progesterone receptor (Homo sapiens) (UniProt P06401); experiment: qHTS assay to identify small molecule agonists of the progesterone receptor (PR) signaling pathway (AID 1346784; calls by dose curve; note: nearly all actives have a fitted effect of over 30% in size)
Chain of Progesterone receptor (Homo sapiens) (P06401 whole entry, looked up): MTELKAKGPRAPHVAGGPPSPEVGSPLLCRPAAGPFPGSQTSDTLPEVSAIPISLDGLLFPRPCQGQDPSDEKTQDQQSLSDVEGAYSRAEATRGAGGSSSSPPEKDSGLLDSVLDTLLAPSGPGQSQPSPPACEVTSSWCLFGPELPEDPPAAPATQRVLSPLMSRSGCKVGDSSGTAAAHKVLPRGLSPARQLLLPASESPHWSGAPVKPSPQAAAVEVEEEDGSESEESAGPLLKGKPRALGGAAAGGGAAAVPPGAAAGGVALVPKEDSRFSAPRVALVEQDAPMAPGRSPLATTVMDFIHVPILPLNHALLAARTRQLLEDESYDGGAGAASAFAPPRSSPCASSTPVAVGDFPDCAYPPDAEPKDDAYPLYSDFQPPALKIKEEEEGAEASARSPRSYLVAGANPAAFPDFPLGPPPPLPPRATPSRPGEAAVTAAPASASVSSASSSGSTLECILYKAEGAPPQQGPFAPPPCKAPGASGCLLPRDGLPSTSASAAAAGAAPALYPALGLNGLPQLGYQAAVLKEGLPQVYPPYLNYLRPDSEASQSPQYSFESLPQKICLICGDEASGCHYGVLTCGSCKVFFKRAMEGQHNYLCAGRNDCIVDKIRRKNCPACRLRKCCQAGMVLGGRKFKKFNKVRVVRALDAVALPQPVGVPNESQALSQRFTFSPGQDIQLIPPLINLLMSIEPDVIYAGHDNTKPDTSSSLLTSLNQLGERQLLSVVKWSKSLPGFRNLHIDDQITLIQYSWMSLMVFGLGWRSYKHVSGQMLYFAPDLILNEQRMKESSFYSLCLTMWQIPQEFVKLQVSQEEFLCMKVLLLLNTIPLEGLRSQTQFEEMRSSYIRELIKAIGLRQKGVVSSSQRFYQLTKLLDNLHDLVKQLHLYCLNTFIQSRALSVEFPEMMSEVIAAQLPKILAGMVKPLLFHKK
Method in brief: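 Seed PR-UAS-bla HEK 293T cells (2% charcoal-stripped FBS), incubate 6 hr at 37C; add compounds in DMSO, 16 hr at 37C; add LiveBLAzer B/G substrate, 2 hr RT; read fluorescence intensity.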

[8] = qHTS assay to identify small molecule antagonists of the progesterone receptor (PR) signaling pathway - cell viability counter screen (AID 1346798); note: series mostly up to about 92 µM; nearly all actives have a fitted effect of over 50% in size
Method in brief: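 Measures cytotoxicity in parallel with the PR antagonist reporter read: HEK293T PR-UAS-bla cells get compound and R5020 for 16 hr, and remaining viable cells are quantified by CellTiter-Glo luminescence.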

[9] = qHTS assay to identify small molecule agonists of the progesterone receptor (PR) signaling pathway - cell viability counter screen (AID 1346799; calls by dose curve; note: nearly all actives have a fitted effect of over 45% in size; note: potency is the fitted concentration of half-maximal effect)
Method in brief: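 Using the same plates as the PR reporter screen, HEK293T PR-UAS-bla cells received compounds for 16 hr at 37C and were then lysed with CellTiter-Glo; luminescence was read 30 min later at room temperature.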

[10] = qHTS assay to identify small molecule agonists of the TGF-beta/Smad signaling pathway - cell viability counter screen (AID 1346829); note: top concentration of the series differs between compounds; nearly all actives have a fitted effect of over 45% in size
Method in brief: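 Luminescence from CellTiter-Glo, read after a 30 min room-temperature incubation, gives cell viability of SBE-bla HEK 293T cells treated 5 hr with compounds at 37 C.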

[11] = qHTS assay to identify small molecule agonists of the TGF-beta/Smad signaling pathway (AID 1346859; active = well fitted activation curve with a large enough effect in the signal ratio in the repeat runs, not every such curve was filed as active; the % refers to the signal ratio; note: series mostly up to about 77 µM)
Method in brief: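 Beta-lactamase reporter activity downstream of Smad binding elements was measured in stably transfected HEK 293T cells; compounds were incubated for 5 hr, substrate for 2 hr at room temperature.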

[12] = target: Thyrotropin-releasing hormone receptor (Homo sapiens) (UniProt P34981); experiment: qHTS assay to identify small molecule antagonists of the thyrotropin-releasing hormone receptor (TRHR) signaling pathway (AID 1346877; active = well fitted inhibition curve with a large enough effect in the repeat runs, not every such curve was filed as active; note: series mostly up to about 51 µM)
Chain of Thyrotropin-releasing hormone receptor (Homo sapiens) (P34981 whole entry, looked up): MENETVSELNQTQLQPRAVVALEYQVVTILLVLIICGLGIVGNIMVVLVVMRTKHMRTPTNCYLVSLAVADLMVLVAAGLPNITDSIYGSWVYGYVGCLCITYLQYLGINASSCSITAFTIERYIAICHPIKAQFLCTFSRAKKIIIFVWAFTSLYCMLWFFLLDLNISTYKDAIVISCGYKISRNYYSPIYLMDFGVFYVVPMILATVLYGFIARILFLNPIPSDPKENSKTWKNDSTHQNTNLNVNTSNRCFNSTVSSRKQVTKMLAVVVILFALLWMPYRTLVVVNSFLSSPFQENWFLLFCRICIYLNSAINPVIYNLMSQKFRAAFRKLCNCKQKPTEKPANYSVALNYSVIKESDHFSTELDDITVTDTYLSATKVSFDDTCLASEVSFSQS
Method in brief: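 Human TRHR in HEK293 cells; inhibition of the intracellular calcium rise triggered by 1 nM TRH was followed by fluorescence over 3 min. Compounds were run at 15 concentrations, three replicates each.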

[13] = target: Thyrotropin-releasing hormone receptor (Homo sapiens) (UniProt P34981); experiment: qHTS assay to identify small molecule agonists of the thyrotropin-releasing hormone receptor (TRHR) signaling pathway (AID 1346891; calls by dose curve;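 note: HEK293 cells expressing TRHR with calcium dye readout; series mostly up to about 58 µM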)
Method in brief: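 Overnight-plated (18 h, 37 °C, 5% CO2) TRHR-Hek293 cells; 2 h calcium dye at 37 °C; compound in DMSO; 3-min kinetic fluorescence read.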

[14] = target: Estrogen receptor beta (Homo sapiens) (UniProt Q92731); experiment: qHTS assay to identify small molecule antagonists of the estrogen receptor beta (ER-beta) signaling pathway (AID 1259378; active = well fitted inhibition curve with a large enough effect in the signal ratio in the repeat runs, not every such curve was filed as active; the % refers to the signal ratio)
Chain of Estrogen receptor beta (Homo sapiens) (Q92731 whole entry, looked up): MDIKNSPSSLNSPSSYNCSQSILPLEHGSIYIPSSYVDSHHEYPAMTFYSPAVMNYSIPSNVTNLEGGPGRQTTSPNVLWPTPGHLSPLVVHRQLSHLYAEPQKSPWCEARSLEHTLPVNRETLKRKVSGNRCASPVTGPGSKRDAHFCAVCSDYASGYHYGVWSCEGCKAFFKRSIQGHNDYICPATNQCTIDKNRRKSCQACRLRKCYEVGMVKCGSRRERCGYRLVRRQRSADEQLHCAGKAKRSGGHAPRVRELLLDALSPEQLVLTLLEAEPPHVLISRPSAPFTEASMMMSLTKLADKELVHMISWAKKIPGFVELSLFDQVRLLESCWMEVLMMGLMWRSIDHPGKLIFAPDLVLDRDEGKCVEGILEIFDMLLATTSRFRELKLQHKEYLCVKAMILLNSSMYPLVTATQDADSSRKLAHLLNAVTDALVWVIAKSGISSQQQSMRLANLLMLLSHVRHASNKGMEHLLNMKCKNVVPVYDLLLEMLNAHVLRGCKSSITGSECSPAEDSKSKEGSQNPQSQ
Method in brief: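 ER-beta-UAS-bla HEK293T cells in 2% charcoal-stripped FBS medium treated with compound plus 1nM final 17-beta-estradiol for 16 hr at 37C. Beta-lactamase reporter read by FRET substrate fluorescence after 2 hours at room temperature.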

[15] = qHTS assay to identify small molecule agonists of the estrogen receptor alpha (ER-alpha) signaling pathway in the presence of an antagonist - cell viability counter screen (AID 1259386);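 note: cells exposed to compounds for 22 h at 37 °C before the viability read; nearly all actives have a fitted effect of over 30% in size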; note: potency is the fitted concentration of half-maximal effect
Method in brief: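 Steps: 5-day stripped-FBS culture; seed and incubate 24hr; add ICI-182,780 (10.0nM final); pin 15-point compound titration; incubate 22hr at 37C; add CellTiter-Fluor at 21hr; read fluorescence.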

[16] = target: Progesterone receptor (Homo sapiens) (UniProt P06401); experiment: qHTS assay to identify small molecule antagonists of the progesterone receptor (PR) signaling pathway (AID 1346795; active = well fitted inhibition curve with a large enough effect in the signal ratio in the repeat runs, not every such curve was filed as active; the % refers to the signal ratio)
Method in brief: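 Screening used a GripTite HEK293T line with PR-responsive UAS-beta-lactamase. Cells were challenged with compound in the presence of 1 nM R5020 final for 16 hr at 37C; B/G FRET substrate, 2 hr room temperature, fluorescence.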

[17] = qHTS assay to identify small molecule antagonists of the TGF-beta/Smad signaling pathway - cell viability counter screen (AID 1346824); note: nearly all actives have a fitted effect of over 50% in size
Method in brief: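 SBE-bla HEK 293T cells, incubated overnight, then compound plus 0.25 ng/mL TGF-beta1 (stock added) for 5 hr at 37 C. Viability was read in the same wells by CellTiter-Glo luminescence after 30 min at room temperature.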

[18] = target: Androgen receptor (Homo sapiens) (UniProt P10275); experiment: qHTS assay to identify small molecule agonists of the androgen receptor (AR) signaling pathway in the presence of an antagonist (AID 1259381; calls by dose curve; note: nearly all actives have a fitted effect of over 15% in size)
Chain of Androgen receptor (Homo sapiens) (P10275 whole entry, looked up): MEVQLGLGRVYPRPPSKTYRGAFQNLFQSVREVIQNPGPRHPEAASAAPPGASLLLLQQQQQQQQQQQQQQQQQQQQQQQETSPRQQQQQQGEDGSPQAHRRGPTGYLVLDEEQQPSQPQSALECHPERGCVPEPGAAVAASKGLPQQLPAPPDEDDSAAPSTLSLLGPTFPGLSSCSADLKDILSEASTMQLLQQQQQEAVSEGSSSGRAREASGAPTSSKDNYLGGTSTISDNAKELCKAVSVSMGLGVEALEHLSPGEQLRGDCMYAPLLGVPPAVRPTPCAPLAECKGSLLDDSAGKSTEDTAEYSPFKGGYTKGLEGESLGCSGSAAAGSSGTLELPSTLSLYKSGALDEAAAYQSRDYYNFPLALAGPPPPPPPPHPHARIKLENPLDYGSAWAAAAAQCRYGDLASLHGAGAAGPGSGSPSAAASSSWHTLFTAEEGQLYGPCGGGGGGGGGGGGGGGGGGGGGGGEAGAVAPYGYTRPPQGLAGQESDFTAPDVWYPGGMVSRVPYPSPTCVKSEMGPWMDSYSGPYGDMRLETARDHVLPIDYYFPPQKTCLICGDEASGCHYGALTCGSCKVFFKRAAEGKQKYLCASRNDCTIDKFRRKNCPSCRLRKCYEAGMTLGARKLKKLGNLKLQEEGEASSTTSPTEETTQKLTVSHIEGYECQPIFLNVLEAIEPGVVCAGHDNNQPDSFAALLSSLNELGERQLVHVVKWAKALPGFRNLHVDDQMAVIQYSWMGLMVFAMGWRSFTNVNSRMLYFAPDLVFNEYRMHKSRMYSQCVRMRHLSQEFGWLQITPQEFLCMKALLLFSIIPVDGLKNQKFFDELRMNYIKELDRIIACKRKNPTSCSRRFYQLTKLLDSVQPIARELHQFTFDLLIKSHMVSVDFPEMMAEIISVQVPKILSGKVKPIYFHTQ
Method in brief: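 AR antagonist background: nilutamide 3.0uM final. Cell line: MDA-kb2, MMTV-driven luciferase, responsive to both AR and GR. Exposure 16hr, 37C, no CO2; ONE-Glo luminescence.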

[19] = target: Estrogen receptor beta (Homo sapiens) (UniProt Q92731); experiment: qHTS assay to identify small molecule agonists of the estrogen receptor beta (ER-beta) signaling pathway (AID 1259377; active = well fitted activation curve with a large enough effect in the signal ratio in the repeat runs, not every such curve was filed as active; the % refers to the signal ratio)
Method in brief: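 Screening used GripTite ER-beta-UAS-bla cells held in 2% charcoal-stripped FBS medium. After overnight (16 hr) compound incubation at 37C, beta-lactamase activity was detected with a FRET substrate by fluorescence.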

Measured: Potency

NC(=O)C(c1ccccc1)(c1ccccc1)[C@@H]1CCN(CCc2ccc3c(c2)CCO3)C1
not listed: [14] | [15] | [16] | [17] | [18] | [19]
inactive: all other assays above

CC1=CCCC(C)(C)C12CCC(C)O2 (stereo not drawn)
not listed: [4] | [7] | [11] | [17] | [18] | [19]
inactive: all other assays above

CN(C)CCN(Cc1ccc(Cl)cc1)c1ccccn1
inactive: [1] | [5] | [6] | [7] | [9] | [17] | [10] | [11] | [12] | [13]
active: [2] 33.5 µM

Nc1ccc([N+](=O)[O-])c(C(F)(F)F)c1
not listed: [9] | [15] | [16] | [18] | [19]
inactive: all other assays above

C[Si](C)(CCCN)O[Si](C)(C)CCCN
not listed: [14] | [18] | [19]
inactive: all other assays above

COc1ccc(C(=O)c2ccc(OC)cc2O)c(O)c1
active: [4] 8.7 µM
not listed: [9] | [15] | [16] | [17] | [19]
inactive: all other assays above

COc1cc2c(cc1OC)C(C(C(=O)N(CCc1ccc(OC)c(OC)c1OC)CCc1ccc(OC)c(OC)c1OC)c1ccccc1)=NCC2 (stereo not drawn)
not listed: [1] | [4] | [8] | [9] | [14] | [15] | [16] | [18]
inactive: all other assays above

CO[C@@H]1[C@H](OC(=O)/C=C/C=C/C=C/C=C/C(=O)O)CC[C@]2(CO2)[C@H]1[C@@]1(C)O[C@@H]1CC=C(C)C
not listed: [1] | [18] | [19]
inactive: all other assays above

CCOc1ccc(N=Nc2ccc(/C=C/c3ccc(N=Nc4ccc(OCC)cc4)cc3S(=O)(=O)O)c(S(=O)(=O)O)c2)cc1
active: [1] 21.4 µM | [15] 38 µM
not listed: [4] | [14] | [17] | [18] | [19]
inactive: all other assays above

CCCCc1nc2cccnc2n1Cc1ccc(-c2ccccc2-c2nnn[nH]2)cc1
not listed: [2] | [3] | [11] | [14] | [15] | [16] | [18] | [19]
inactive: all other assays above

COc1cc2nc(N3CCN(C(=O)C4COc5ccccc5O4)CC3)nc(N)c2cc1OC (stereo not drawn)
inactive: [1] | [2] | [3] | [5] | [15] | [7] | [16] | [9] | [10] | [11]

CN(C)C(=O)NC1(c2ccccc2)CCN(CC[C@@]2(c3ccc(F)c(F)c3)CN(C(=O)c3ccccc3)CCO2)CC1
active: [2] 71.4 µM
not listed: [3] | [4] | [8] | [10] | [14] | [18] | [19]
inactive: all other assays above

C=C(C)C(=O)OCCOCC
not listed: [2] | [14] | [15] | [18]
inactive: all other assays above

C#Cc1cccc(Nc2ncnc3cc(OCCOC)c(OCCOC)cc23)c1
inactive: [3] | [4] | [6] | [7] | [16] | [9] | [10]
active: [2] 2.66 µM

Nc1ccccc1S(=O)(=O)c1ccccc1
not listed: [4] | [9] | [14] | [15] | [16] | [18] | [19]
inactive: all other assays above

CN1CCC(=C2c3ccccc3Sc3ccccc32)CC1
active: [2] 23.7 µM | [3] 21.1 µM
not listed: [5] | [6] | [8] | [14] | [16] | [19]
inactive: all other assays above

C[C@H](CCC(=O)O)[C@H]1CC[C@H]2[C@@H]3CC[C@@H]4C[C@H](O)CC[C@]4(C)[C@H]3C[C@H](O)[C@]12C
inactive: [4] | [5] | [17] | [10] | [12] | [13]
active: [2] 48.7 µM | [9] 54.6 µM

CCNc1cc(O)ccc1C
not listed: [6] | [11] | [18] | [19]
inactive: all other assays above

CC(C)Cc1ccc(C(C)C(=O)OCc2ccccn2)cc1 (stereo not drawn)
not listed: [6] | [14] | [16] | [18] | [19]
inactive: all other assays above

CC1(c2ccccc2)OC(C(=O)O)=CC1=O (stereo not drawn)
not listed: [4] | [11] | [17] | [18] | [19]
inactive: all other assays above

COc1cc2nc(Cl)nc(N)c2cc1OC
not listed: [5] | [6] | [9] | [14] | [19]
inactive: all other assays above
